{"source": "ChEMBL document CHEMBL2218924", "about": "“A broad activity screen in support of a chemogenomic map for kinase signalling research and drug discovery” (Biochem J, 2013)", "key": {"[1]": {"biological_target": "T1, Serine/threonine-protein kinase TBK1 (Homo sapiens) (UniProt Q9UHD2)", "T1 sequence (whole entry)": "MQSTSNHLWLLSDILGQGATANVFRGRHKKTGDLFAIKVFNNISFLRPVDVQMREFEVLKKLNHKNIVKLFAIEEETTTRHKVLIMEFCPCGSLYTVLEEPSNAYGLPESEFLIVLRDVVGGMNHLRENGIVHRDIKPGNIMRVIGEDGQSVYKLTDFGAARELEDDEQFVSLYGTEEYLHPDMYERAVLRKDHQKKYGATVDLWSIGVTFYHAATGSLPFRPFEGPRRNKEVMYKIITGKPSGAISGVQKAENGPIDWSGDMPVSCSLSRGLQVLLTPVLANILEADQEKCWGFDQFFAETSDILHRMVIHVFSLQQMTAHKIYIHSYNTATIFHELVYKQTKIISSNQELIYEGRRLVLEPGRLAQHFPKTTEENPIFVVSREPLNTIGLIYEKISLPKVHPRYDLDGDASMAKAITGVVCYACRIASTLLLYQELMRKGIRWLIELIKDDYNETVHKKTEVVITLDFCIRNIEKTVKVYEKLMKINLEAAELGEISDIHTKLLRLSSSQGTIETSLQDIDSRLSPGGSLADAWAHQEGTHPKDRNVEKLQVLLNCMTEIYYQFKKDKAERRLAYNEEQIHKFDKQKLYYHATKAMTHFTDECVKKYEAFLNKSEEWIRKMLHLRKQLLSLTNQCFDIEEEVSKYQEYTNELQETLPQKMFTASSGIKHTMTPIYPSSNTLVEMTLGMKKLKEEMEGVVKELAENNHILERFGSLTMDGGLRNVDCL", "settings": "at 10 µM"}, "[2]": {"biological_target": "T2, TGF-beta receptor type-1 (Homo sapiens) (UniProt P36897)", "T2 sequence (whole entry)": "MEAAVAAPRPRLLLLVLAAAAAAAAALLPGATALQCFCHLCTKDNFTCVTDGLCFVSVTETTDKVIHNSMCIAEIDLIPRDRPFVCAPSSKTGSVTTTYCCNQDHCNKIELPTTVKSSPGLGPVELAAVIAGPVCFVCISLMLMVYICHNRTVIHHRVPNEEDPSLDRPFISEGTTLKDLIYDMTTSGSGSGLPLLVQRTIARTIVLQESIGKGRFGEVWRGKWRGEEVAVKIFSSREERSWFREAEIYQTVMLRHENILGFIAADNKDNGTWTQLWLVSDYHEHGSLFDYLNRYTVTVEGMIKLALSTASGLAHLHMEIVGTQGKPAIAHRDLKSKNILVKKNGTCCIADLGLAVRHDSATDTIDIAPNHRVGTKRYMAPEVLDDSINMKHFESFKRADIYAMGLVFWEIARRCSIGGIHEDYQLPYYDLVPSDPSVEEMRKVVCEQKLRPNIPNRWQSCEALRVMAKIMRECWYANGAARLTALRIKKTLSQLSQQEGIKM", "settings": "at 1 µM"}, "[3]": {"biological_target": "T2, TGF-beta receptor type-1 (Homo sapiens)", "settings": "at 10 µM"}, "[4]": {"biological_target": "Insulin-like growth factor 1 receptor (Homo sapiens) (UniProt P08069)", "sequence (P08069 31-736 limits assumed)": "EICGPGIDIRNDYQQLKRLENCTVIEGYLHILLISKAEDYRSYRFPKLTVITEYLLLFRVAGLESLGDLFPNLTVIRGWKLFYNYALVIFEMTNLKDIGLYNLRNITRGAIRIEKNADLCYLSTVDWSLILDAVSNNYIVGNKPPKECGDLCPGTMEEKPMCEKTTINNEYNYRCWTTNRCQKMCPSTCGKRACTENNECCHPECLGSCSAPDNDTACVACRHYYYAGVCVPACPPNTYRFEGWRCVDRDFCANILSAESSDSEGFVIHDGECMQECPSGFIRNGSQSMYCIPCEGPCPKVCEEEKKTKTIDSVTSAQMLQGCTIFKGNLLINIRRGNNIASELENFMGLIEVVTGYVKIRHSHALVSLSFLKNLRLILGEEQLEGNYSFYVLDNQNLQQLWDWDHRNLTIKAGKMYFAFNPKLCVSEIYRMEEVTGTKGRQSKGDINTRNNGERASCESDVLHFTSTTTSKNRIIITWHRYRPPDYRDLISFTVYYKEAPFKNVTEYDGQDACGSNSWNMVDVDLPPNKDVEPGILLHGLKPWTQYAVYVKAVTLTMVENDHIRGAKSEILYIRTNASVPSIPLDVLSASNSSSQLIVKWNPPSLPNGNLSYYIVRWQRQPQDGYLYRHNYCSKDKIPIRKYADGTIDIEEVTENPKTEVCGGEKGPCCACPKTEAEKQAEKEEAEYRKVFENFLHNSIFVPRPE", "sequence (P08069 741-1367 limits assumed)": "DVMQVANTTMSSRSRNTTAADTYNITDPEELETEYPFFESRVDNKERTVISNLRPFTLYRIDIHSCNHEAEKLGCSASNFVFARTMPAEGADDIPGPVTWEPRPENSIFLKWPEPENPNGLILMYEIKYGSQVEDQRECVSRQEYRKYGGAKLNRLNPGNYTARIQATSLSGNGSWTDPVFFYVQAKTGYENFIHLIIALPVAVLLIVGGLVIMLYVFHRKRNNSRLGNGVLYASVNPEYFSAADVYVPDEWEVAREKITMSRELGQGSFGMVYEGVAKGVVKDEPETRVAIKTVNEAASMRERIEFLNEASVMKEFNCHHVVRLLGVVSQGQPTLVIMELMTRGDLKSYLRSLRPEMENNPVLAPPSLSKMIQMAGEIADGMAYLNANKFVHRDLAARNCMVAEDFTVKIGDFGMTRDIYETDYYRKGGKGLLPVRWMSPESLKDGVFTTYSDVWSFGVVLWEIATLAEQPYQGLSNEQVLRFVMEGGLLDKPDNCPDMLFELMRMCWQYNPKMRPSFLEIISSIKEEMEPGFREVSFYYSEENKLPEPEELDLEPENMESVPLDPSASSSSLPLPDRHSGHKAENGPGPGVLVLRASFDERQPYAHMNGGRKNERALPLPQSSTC", "settings": "at 1 µM"}, "[5]": {"biological_target": "Insulin-like growth factor 1 receptor (Homo sapiens) (UniProt P08069)", "settings": "at 10 µM"}, "[6]": {"biological_target": "T3, Inhibitor of nuclear factor kappa-B kinase subunit alpha (Homo sapiens) (UniProt O15111)", "T3 sequence (whole entry)": "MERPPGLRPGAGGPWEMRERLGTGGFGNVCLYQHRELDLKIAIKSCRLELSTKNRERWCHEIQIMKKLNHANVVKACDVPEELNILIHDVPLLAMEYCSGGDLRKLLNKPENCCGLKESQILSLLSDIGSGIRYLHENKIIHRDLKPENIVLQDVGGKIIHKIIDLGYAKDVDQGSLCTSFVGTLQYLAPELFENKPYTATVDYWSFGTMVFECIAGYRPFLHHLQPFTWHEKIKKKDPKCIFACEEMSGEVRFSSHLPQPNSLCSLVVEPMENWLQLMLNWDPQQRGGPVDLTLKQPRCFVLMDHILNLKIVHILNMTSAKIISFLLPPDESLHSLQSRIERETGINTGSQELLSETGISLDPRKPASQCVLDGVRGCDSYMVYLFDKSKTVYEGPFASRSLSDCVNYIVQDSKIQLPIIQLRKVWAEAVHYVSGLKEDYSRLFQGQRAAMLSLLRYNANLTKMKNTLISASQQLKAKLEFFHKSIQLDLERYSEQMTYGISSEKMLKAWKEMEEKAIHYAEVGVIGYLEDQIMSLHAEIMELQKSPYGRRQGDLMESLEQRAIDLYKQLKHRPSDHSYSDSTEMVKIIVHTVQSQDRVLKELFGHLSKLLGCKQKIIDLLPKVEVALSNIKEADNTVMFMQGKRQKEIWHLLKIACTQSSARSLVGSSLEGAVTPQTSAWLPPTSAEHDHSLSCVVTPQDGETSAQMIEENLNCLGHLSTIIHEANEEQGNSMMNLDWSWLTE", "settings": "at 1 µM"}, "[7]": {"biological_target": "T3, Inhibitor of nuclear factor kappa-B kinase subunit alpha (Homo sapiens)", "settings": "at 10 µM"}, "[8]": {"biological_target": "T4, Inhibitor of nuclear factor kappa-B kinase subunit beta (Homo sapiens) (UniProt O14920)", "T4 sequence (whole entry)": "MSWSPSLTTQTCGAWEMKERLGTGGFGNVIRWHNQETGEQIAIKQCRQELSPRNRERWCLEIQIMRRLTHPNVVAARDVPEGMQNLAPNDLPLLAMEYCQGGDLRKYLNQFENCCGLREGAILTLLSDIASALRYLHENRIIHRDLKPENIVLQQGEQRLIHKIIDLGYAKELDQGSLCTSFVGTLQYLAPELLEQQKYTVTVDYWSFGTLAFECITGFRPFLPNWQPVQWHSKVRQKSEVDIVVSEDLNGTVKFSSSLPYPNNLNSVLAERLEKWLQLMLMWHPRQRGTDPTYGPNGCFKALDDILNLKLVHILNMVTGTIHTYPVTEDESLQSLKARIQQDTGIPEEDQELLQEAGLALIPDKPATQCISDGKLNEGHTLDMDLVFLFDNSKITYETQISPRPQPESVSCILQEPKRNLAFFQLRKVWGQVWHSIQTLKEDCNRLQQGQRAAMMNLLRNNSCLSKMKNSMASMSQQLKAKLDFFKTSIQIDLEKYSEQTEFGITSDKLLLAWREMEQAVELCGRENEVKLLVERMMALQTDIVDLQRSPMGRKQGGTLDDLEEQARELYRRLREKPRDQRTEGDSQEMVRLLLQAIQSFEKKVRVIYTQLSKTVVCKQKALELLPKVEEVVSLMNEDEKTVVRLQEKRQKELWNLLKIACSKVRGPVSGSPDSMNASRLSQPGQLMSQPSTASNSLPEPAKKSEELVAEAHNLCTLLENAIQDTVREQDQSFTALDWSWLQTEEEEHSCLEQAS", "settings": "at 1 µM"}, "[9]": {"biological_target": "T4, Inhibitor of nuclear factor kappa-B kinase subunit beta (Homo sapiens)", "settings": "at 10 µM"}, "[10]": {"biological_target": "Insulin receptor (Homo sapiens) (UniProt P06213)", "sequence (P06213 28-758 limits assumed)": "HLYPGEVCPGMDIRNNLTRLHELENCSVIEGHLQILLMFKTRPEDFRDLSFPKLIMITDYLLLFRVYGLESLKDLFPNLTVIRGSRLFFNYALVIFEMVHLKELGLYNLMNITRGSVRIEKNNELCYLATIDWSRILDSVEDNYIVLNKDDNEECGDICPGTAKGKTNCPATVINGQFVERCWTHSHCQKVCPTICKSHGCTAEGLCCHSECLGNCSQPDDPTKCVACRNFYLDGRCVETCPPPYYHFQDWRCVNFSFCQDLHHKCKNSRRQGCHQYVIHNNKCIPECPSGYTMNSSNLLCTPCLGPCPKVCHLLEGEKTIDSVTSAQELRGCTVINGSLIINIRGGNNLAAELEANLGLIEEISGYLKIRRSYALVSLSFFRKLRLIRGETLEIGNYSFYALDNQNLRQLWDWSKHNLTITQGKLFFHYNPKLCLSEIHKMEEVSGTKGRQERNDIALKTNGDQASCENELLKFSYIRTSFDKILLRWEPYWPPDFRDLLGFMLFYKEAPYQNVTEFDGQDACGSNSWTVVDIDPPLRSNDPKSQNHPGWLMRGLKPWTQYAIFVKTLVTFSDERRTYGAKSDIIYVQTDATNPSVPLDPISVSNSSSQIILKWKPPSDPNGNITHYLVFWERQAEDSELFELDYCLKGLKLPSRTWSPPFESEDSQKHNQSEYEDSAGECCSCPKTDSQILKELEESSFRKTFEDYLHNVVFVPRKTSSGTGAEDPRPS", "sequence (P06213 763-1382 limits assumed)": "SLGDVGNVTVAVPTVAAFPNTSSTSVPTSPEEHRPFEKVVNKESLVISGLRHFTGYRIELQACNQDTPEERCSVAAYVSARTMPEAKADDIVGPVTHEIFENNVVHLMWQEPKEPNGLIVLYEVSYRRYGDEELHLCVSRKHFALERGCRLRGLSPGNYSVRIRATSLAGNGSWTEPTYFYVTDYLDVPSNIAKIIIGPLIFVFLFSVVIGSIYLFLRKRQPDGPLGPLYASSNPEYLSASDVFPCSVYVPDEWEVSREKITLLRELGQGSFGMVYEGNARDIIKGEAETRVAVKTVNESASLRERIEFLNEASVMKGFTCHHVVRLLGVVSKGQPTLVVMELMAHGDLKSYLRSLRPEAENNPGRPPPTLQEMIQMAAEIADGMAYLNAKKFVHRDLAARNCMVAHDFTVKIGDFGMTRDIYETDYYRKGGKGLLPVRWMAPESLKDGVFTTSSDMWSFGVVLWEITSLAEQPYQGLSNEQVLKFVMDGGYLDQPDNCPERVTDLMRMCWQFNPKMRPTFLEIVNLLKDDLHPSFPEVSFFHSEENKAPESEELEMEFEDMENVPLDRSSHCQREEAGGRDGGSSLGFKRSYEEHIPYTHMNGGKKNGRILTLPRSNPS", "settings": "at 1 µM"}}, "data": [{"compound": "CC[n+]1c(/C=C/N(C)c2ccccc2)n(-c2ccccc2)c2ccc(-c3nc4ccccc4s3)cc21", "values": [{"measurement": "residual activity", "setting": "[1]", "value": 68, "unit": "%"}, {"measurement": "residual activity", "setting": "[2]", "value": 80, "unit": "%"}, {"measurement": "residual activity", "setting": "[3]", "value": 102, "unit": "%"}, {"measurement": "residual activity", "setting": "[4]", "value": 97, "unit": "%"}, {"measurement": "residual activity", "setting": "[5]", "value": 86, "unit": "%"}, {"measurement": "residual activity", "setting": "[6]", "value": 92, "unit": "%"}, {"measurement": "residual activity", "setting": "[7]", "value": 93, "unit": "%"}, {"measurement": "residual activity", "setting": "[8]", "value": 105, "unit": "%"}, {"measurement": "residual activity", "setting": "[9]", "value": 102, "unit": "%"}, {"measurement": "residual activity", "setting": "[10]", "value": 107, "unit": "%"}]}]}
